Common to all, as to type: functional
Test [1] has as its system Plasmodium falciparum. Put plainly: GSK_TCMDC: Inhibition of Plasmodium falciparum 3D7 in whole red blood cells, using parasite LDH activity as an index of growth. Test compounds present at 2uM.
Test [2] concerns Plasmodium falciparum. In words: GSK_TCMDC: Inhibition of Plasmodium falciparum Dd2 in whole red blood cells, using parasite LDH activity as an index of growth. Test compounds present at 2uM.
For test [3], the system named is HepG2. Put plainly: GSK_TCMDC: Percent inhibition of human HepG2 cell line. Test compounds present at 10uM.

By Inhibition is commonly meant the drop in the measured response relative to a control, in per cent. Low readings indicate a response near the control, high ones a response far below the control. As for `C(=C(c1cccs1)c1cccs1)c1ccc(CNC2CCN(Cc3ccccc3)CC2)cc1.Cl`, the Inhibition in test [1] turned out to be 98%; in test [2] it was 21%; in test [3], 40%.
The like results for `Oc1ccc(-c2nc3c4cc(I)ccc4c4ccc(I)cc4c3[nH]2)cc1` were, in that order, 98%, 51% and 0%.
The like results for `COc1ccc2nc3cc(Cl)ccc3c(NCc3ccccc3)c2c1.Cl` were, in that order, 100%, 50% and 8%.
In the same order, the values of `Cc1[nH]c(C)c(-c2ccc(OCc3ccccc3C(F)(F)F)nc2)c(=O)c1Br` are 98%, 97% and 35%.
With `CO/N=C(\C)c1ccc2c(c1)CCN(CCC1CCC(NC(=O)/C=C/c3ccc(F)cc3)CC1)CC2.Cl` (stereo unspecified), the figures for the Inhibition in test [1], in test [2] and in test [3] were 95%, 15% and 45%, respectively.
As to `O=C(Nc1nc(-c2ccccn2)cs1)c1ccc(Br)s1`, the Inhibition is recorded as 96% in test [1], 84% in test [2] and 40% in test [3].
Turning to `Cc1cc(NC(=O)Nc2cccc(Cl)c2Cl)c2ccccc2n1`, the figures for the Inhibition in test [1], in test [2] and in test [3] were 96%, 25% and 0%, respectively.
In the same order, the values of `FC(F)(F)c1ccc2[nH]c(-c3cccc(-c4ccc(CNCCc5ccncc5)cc4)c3)nc2c1.O=C(O)C(F)(F)F` are 99%, 100% and 23%.
The like results for `CCCNCc1ccc(-c2ccc(CNC3Cc4ccccc4C3)cc2)nc1.O=C(O)C(F)(F)F` were, in that order, 97%, 32% and 23%.
The like results for `O=C(Nc1cccc(CN2CCN(C(=O)c3cccc(Cl)c3)CC2)c1)c1cccs1.O=C(O)C(F)(F)F` were, in that order, 94%, 94% and 17%.
Regarding `O=C(Nc1ccc(-c2ccccc2)cc1)Nc1ccc2c(c1)CCNCC2.O=C(O)C(F)(F)F`, the values for the Inhibition in test [1], in test [2] and in test [3] were 97%, 48% and 41%, respectively.
The like results for `CC(C)c1ccc(NC(=O)c2ccc(C(=O)NC3CCN(CC4CCCCC4)C3)cc2)cc1.O=C(O)C(F)(F)F` (stereo unspecified) were, in that order, 93%, 26% and 35%.
`N=C(N)Nc1ccc(C(=O)O)c(O)c1`: the Inhibition in test [1] was 94%; in test [2], 1%; in test [3], 0%.
The like results for `CN(C)CC1c2[nH]c3ccccc3c2CCN1C(=O)Nc1ccc(Cl)c(Cl)c1.Cl` (stereo unspecified) were, in that order, 90%, 32% and 99%.
Take `CC(C)(C)c1ccc(CNC(=O)c2cc(CNC3CCNCC3)ccc2O)cc1`: the Inhibition came to 96% in test [1], 8% in test [2] and 6% in test [3].
In the same order, the values of `CN1CCN(CCc2ccc(N/C=C3\C(=O)Nc4ccc5ncccc5c43)cc2)CC1.Cl` are 100%, 98% and 51%.
`O=C(CCCCCNC(=O)c1ccc(O)c(-c2ccc(Cl)c(Cl)c2)c1)NC1CCCCCC1`: the Inhibition in test [1] came to 92%; in test [2], 3%; in test [3] it was 0%.
The like results for `N#Cc1c(N2CCN(c3ccc(F)cc3)CC2)nc(N)c2c(N)nc3c(c12)CC(=O)N3C1CC1` were, in that order, 95%, 82% and 2%.
In the case of `COc1cc(NC(=O)CCCCCCCN2CCN(C)CC2)c2ncccc2c1`, the Inhibition worked out at 95% in test [1], 83% in test [2] and 2% in test [3].
For the molecule `N#Cc1cccc(Nc2cc(C(F)(F)F)nc(Nc3ccccc3)n2)c1.O=C(O)C(F)(F)F`, the values for the Inhibition in test [1], in test [2] and in test [3] were 92%, 17% and 7%, respectively.
For `COc1ccc2nccc([C@@H](O)CN3CCC(NCc4cc5ccccc5[nH]4)CC3)c2c1.CS(=O)(=O)O`, the Inhibition in test [1] amounted to 92%; in test [2], 41%; in test [3], 75%.
In the same order, the values of `O=C(O)C(F)(F)F.c1ccc2[nH]c(-c3ccc(-c4ccc(CN5CCN(CCN6CCOCC6)CC5)cc4)s3)nc2c1` are 100%, 100% and 39%.
The like results for `CN(c1ccc(C(=O)N[C@@H](CCC(=O)O)C(=O)O)cc1)S(=O)(=O)c1ccc2nc(N)[nH]c(=O)c2c1` were, in that order, 97%, 3% and 16%.
The like results for `CCCCOc1cc2ncc(C(=O)OCC)c(O)c2cc1OCCCC` were, in that order, 97%, 96% and 0%.
With `COc1ccc(CCNc2ccnc3cc(Cl)ccc23)cc1OC.Cl`, the Inhibition in test [1] was found to be 100%; in test [2], 92%; in test [3] it was 4%.
Consider `Cc1cnc2ccc(NS(=O)(=O)c3ccc4c(Cl)cccc4c3)cc2c1N1CCNCC1.Cl`, for which the Inhibition was found to be 100% in test [1], 3% in test [2] and 24% in test [3].
Regarding `N=C(Nc1ccccc1)Nc1cccc(Cc2ccc([N+](=O)[O-])cc2)n1`, the Inhibition was 96% in test [1], 19% in test [2] and 28% in test [3].
In the same order, the values of `CC(C)CNCc1cccc(-c2cccc(CN(CCCN3CCN(C)CC3)C(=O)Nc3ccccc3)c2)c1.O=C(O)C(F)(F)F` are 95%, 76% and 25%.
In the same order, the values of `Fc1ccc(NC(=S)NCCc2ccccc2)cc1` are 99%, 0% and 0%.
On to `Br.N=C(N)Nc1nc(-c2cc(NC(=O)C(F)(F)F)cc([N+](=O)[O-])c2)cs1`, for which the Inhibition in test [1] came to 98%; in test [2], 51%; in test [3], 7%.
Consider `CN1C(=O)C(=NN=C(S)N2CCOCC2)c2ccccc21`, for which the Inhibition in test [1] came out at 95%; in test [2], 54%; in test [3], 57%.
In the same order, the values of `CC(C)CNCc1cccc(-c2cccc(CNC3CCN(Cc4ccccc4)CC3)c2)c1.O=C(O)C(F)(F)F` are 100%, 99% and 32%.
